Data taken from PubChem BioAssay AID624273 (Broad Institute, 2012).
Screen size: about 1,000 compounds; about 230 (23%) were called active. Another 1% or so got no clear call; they are omitted. The rule behind the calls is not given here. The list shows a part of the results. Where a call stands in place of a potency, no number is given. Potency and affinity values are given separately.

target: Long-chain-fatty-acid--AMP ligase FadD28 (Mycobacterium tuberculosis (strain ATCC 25618 / H37Rv)) (UniProt P9WQ59); assay: inhibitors of FadD28 bisubstrate probe binding, dose response, biochemical, fluorescence polarization, cherry-pick (AID 624273); settings: series mostly up to 50 µM
Sequence (P9WQ59 whole entry, looked up): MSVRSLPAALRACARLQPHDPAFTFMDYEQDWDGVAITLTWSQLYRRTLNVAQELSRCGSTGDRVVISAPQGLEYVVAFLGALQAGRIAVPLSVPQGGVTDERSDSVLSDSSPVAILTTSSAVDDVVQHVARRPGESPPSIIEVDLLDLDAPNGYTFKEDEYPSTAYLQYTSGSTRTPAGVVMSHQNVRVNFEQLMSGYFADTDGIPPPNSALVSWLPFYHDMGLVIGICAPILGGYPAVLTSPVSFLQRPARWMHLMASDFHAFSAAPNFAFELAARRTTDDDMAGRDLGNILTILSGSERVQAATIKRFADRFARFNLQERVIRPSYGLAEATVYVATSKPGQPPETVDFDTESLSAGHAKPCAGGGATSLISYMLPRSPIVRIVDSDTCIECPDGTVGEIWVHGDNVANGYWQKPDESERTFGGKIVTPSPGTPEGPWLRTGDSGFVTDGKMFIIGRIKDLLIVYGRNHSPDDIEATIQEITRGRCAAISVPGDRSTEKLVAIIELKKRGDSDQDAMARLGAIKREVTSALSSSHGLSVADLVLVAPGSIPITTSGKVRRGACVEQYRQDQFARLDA

SMILES | outcome
CC(=O)NNC(=S)Nc1cccc(F)c1 | inactive
Cc1cccc(NC(=O)NNC(=O)c2ccc3ccccc3c2O)c1 | inactive
Cc1ccc(SCCN2CCN(C)CC2)cc1 | inactive
Cn1ncnc2c(=O)n(C)c(=O)nc1-2 | inactive
CN(C)c1cccc(NC(=O)c2ccco2)c1 | inactive
COc1ccccc1NC(=O)c1ccc2c(c1)C(=O)N(c1ccccc1OC)C2=O | inactive
COCCCN1CN(S(=O)(=O)c2ccc(Cl)cc2)c2nc3ccccc3nc21 | inactive
CC1CCCC(C)N1CCCNC(=O)c1ccc2nc(N3CCOCC3)sc2c1 (stereo not drawn) | inactive
O=C(Nc1nc2ccc(SC(F)F)cc2s1)c1ccc(NS(=O)(=O)c2ccc(F)c(F)c2)cc1 | inactive
COc1ccc(OC)c(NC(=O)c2ccc(NC(C)=O)cc2)c1 | inactive
COc1ccc(C(=O)NNC(=O)C(=O)NCc2ccccc2)cc1 | inactive
Cc1ccc(C)c(C(=O)C(C)OC(=O)c2cccn2C)c1 (stereo not drawn) | inactive
O=C(CN1C(=O)c2ccccc2C1=O)N(CCO)Cc1ccccc1 | inactive
CCCc1nc(N)c(C#N)c(-c2ccco2)c1CC | inactive
O=C(COC(=O)c1cccs1)Nc1cccc(S(=O)(=O)N2CCOCC2)c1 | inactive
COc1ccc(S(=O)(=O)N2CCCCCC2)cc1C(=O)NCc1cccs1 | inactive
CCOC1=C(C#N)CC2(CC1)c1ccccc1-c1ccccc12 | inactive
Cc1ccc(C)n1C(CC(=O)O)c1ccc(C#N)cc1 (stereo not drawn) | inactive
O=C1C2CC=CCC2C(=O)N1c1ccc(NCCc2ccc(O)cc2)c([N+](=O)[O-])c1 (stereo not drawn) | inactive
C=CCOc1cccc(C2C(C(=O)c3ccc(C)o3)=C(O)C(=O)N2CCCn2ccnc2)c1 (stereo not drawn) | inactive
CC(=O)Nc1sc(N/N=C\c2ccccc2)nc1-c1cccs1 | inactive
O=C(O)c1ccc(N/N=C/C2=Cc3ccccc3OC2)cc1 | inactive
O=C(O)c1cc(N/N=C/c2c[nH]c3ccccc23)ccc1Cl | inactive
COc1cc(C(C)=O)ccc1OC(=O)N(C)c1ccccc1 | inactive
CN1CCCC(C(=O)c2ccc(-c3ccccc3)cc2)C1 (stereo not drawn) | inactive

SMILES | outcome
COc1ccc(Cl)cc1NC(=S)N(Cc1ccc(C(=O)O)cc1)Cc1ccc(OC)c(OC)c1 | inactive
Cc1ccc(S(=O)(=O)N2CCN(C(=O)COC(=O)Cc3cccc(C(F)(F)F)c3)CC2)c(C)c1 | inactive
Cc1c(N=Cc2c(O)n(CCc3ccc(F)cc3)c(=O)[nH]c2=O)c(=O)n(-c2ccccc2)n1C | inactive
Cc1ccc(C)c(C(O)c2ncc(-c3ccccc3F)[nH]2)c1 (stereo not drawn) | inactive
CC1=C(C(=O)OCc2ccccc2)C(c2ccccc2Cl)NC(=O)N1C (stereo not drawn) | inactive
OC1(c2ccccc2)c2ccccc2-c2ncccc21 (stereo not drawn) | inactive
COc1ccc(Cn2c(O)c(C=Nc3ccccc3C(=O)O)c3ccccc3c2=O)cc1 | inactive
O=C(CNC(=S)N(Cc1ccccc1)Cc1cccnc1)N1CCOCC1 | inactive
CC(C=NNc1ccc([N+](=O)[O-])cn1)=Cc1ccccc1 | inactive
Fc1ccc(-n2cc(-c3ccccc3)c3c(N4CCOCC4)ncnc32)cc1 | inactive
FC(F)(F)c1cccc(NC(=S)N2CCN(c3ccccn3)CC2)c1 | inactive
O=C(NNc1ccc(C2CCCCC2)cc1)C(O)(c1ccccc1)c1cccs1 (stereo not drawn) | inactive
O=C(Cc1c(F)cccc1Cl)NC1CCN(Cc2ccccc2)CC1 | inactive
O=C(O)c1[nH]c2ccccc2c1C(c1cccc(O)c1)c1c(C(=O)O)[nH]c2ccccc12 | inactive
Cc1[nH]c2ccccc2c1C(=O)CN1CCSCC1 | inactive
COc1ccc(OC)c(C2CC(=O)Nc3c2c(=O)[nH]c2ncnn32)c1 (stereo not drawn) | inactive
CC(Oc1ccc(Cl)cc1Cl)c1nc(-c2ccc(NC(=O)c3ccco3)cc2)no1 (stereo not drawn) | inactive
O=c1[nH]c(=S)[nH]c(O)c1/C=C1\C=Nc2ccccc21 | inactive
CCOC(=O)C(O)(C1C(=O)CC(C)(C)CC1=O)C(F)(F)F (stereo not drawn) | inactive
O=C1CC(c2cc(F)ccc2F)c2cc3c(cc2N1)CCC3 (stereo not drawn) | inactive
OC1(c2ccc3c(c2)OCO3)CCN(Cc2ccccn2)CC1 | inactive
C[C@@H]1CN([C@H](C)CO)C(=O)c2cc(NC(=O)Nc3ccc(C(F)(F)F)cc3)ccc2O[C@H]1CN(C)C(=O)Nc1ccc(F)cc1 | inactive
CCN(C(=O)CSc1nnc(SC)s1)c1c(N)n(Cc2ccccc2)c(=O)[nH]c1=O | inactive
O=C(CCCCn1c(=O)c2ccccc2n(CC(=O)Nc2ccc(F)cc2)c1=O)NCc1ccco1 | inactive
CCN(CC)S(=O)(=O)c1cc(C(=O)Nc2cc(Cl)ccc2N2CCN(C)CC2)ccc1Cl | inactive

SMILES | outcome
CCCCCCCCCCCCCCCCCCNc1ccn(C2OC(COP(=O)(O)OCC3OC(n4cc(F)c(=O)[nH]c4=O)CC3O)C(O)C2O)c(=O)n1 (stereo not drawn) | inactive
S=C(Nc1ccccc1)N1CCN(c2ccc(N3CCOCC3)nn2)CC1 | inactive
COc1ccccc1CN1CCN(C(=O)c2ccco2)CC1 | inactive
N#CC1(NC(=O)COC(=O)C2=COCCO2)CCCCC1 | inactive
Cc1ccccc1-c1cc(C(=O)N2CCCC2)c2ccccc2n1 | inactive
COc1cc(/C=C2\C(=O)ON=C2c2ccccc2)cc(Br)c1O | inactive
CC(=O)Nc1cnc(-c2ccc(O)cc2C)cn1 | inactive
CCOc1ccc(CNC(=O)CCc2cn(C)c3ccccc23)cc1OC | inactive
O=C(c1cc2cc(F)ccc2[nH]1)N1CCc2ccccc2C1 | inactive
COc1ccc(-c2coc3c(C(=O)Nc4cccc(C(C)=O)c4)cccc23)c(C)c1 | inactive
COc1ccc(NC(=O)c2ccccc2NS(C)(=O)=O)cc1OC | inactive
CCN(CC(=O)Nc1c(F)cccc1F)C(=O)Cc1ccccc1 | inactive
N#CC1=C(N)OC2=C(C(=O)CCC2)C1c1cc2c(cc1Cl)OCO2 (stereo not drawn) | inactive
COc1ccc(-c2coc3cc(O[C@@H]4O[C@H](CO)[C@@H](O)[C@H](O)[C@H]4O)ccc3c2=O)cc1 | inactive
Cc1ccc(OCc2n[nH]c(=S)n2-c2ccc(Br)cc2)cc1 | inactive
Cc1ccc2c(c1)N(C(=O)NC1CCCCC1)C(C)(C)CC2C (stereo not drawn) | inactive
COc1cc([N+](=O)[O-])ccc1NC(=S)NC(=O)CC(C)(C)C | inactive
Cc1ccc(NC(=O)COC(=O)c2cccc(OC(F)F)c2)cc1S(=O)(=O)N1CCCCC1 | inactive
COc1ccc(-n2nnnc2SCC(=O)Nc2ccccc2N2CCOCC2)cc1OC | inactive
Cc1cc(NCC(=O)Nc2ccc(C)c(S(=O)(=O)N3CCOCC3)c2)ccc1Br | inactive
Cc1ccc(C(=O)N2CCCC2)cc1S(=O)(=O)N1CCOCC1 | inactive
COc1ccc(S(=O)(=O)N2CCCCCC2)cc1NC(=O)c1ccccc1S(C)(=O)=O | inactive
O=C(Nc1ccc(NC(=O)c2cc([N+](=O)[O-])ccc2N2CCOCC2)cc1)c1cccs1 | inactive
